Source: PubChem BioAssay (Tox21)
Results filed as inconclusive are left out. Where a call stands in place of a potency, no number is given. Calls of active or inactive are those of the source. Calls come from the whole dose curve.
Potency is the fitted concentration of half-maximal effect.

Assay: qHTS assay for small molecule agonists of the p53 signaling pathway - cell viability (AID 651633); note: nearly all actives have a fitted effect of over 30% in size
Conditions: p53RE-bla HCT-116 viability, ATP luminescence, 16 h; series mostly up to 83.3 µM
From the text: National Center for Advancing Translational Sciences [NCATS]
NIH Chemical Genomics Center [NCGC]
U.S. Environmental Protection Agency [EPA]
National Institutes of Environmental Health Sciences [NIEHS]
National Toxicology Program [NTP]
U.S. Food and Drug Administration [FDA]
p53, a tumor suppressor protein, is activated following cellular insult, including DNA damage and other cellular stresses. The activation of p53 regulates cell fate by inducing DNA repair, cell cycle arrest, apoptosis, or cellular senescence. The activation of p53, therefore, is a good indicator of DNA damage and other cellular stresses. […] The activation of the reporter gene under culture conditions can be detected by fluorescence intensity. This cell line was used to screen the Tox21 compound library in a 1536-well plate format and to identify agonists that activate the p53 signaling pathway.
Tox21 Assay Protocol Summary:
The p53RE-bla cells were dispensed at 4,000 cells/5 ul/well in 1536-well black wall/clear bottom plates using a Multidrop dispenser. After the assay plates were incubated at a 37 C/5% CO2 incubator for 5 hours, 23 nL of compounds dissolved in DMSO, positive controls or DMSO only was transferred to the assay plate by a pin tool. The plates were incubated at 37 C for 16 hours. After 1 uL of LiveBLAzerTM B/G FRET substrate was added using a Flying Reagent Dispenser, the plates were incubated at room temperature for 2 hours, and fluorescence intensity was measured by an Envision plate reader.
For cell viability readout that measures cytotoxicity, 4 ul/well of CellTiter-Glo reagent was added into the assay plates using a Flying Reagent Dispenser. After 30 min incubation at room temperature, the luminescence intensity in the plates was measured using a ViewLux plate reader.
With `O=C(CCc1ccc(O)cc1)c1c(O)cc(O)cc1O` the Potency was “inactive”.
In the case of `CCOC(=O)[C@H](CCc1ccccc1)N[C@@H](C)C(=O)N(CC(=O)O)C1Cc2ccccc2C1`, the Potency is reported as “inactive”.
With `Cc1cc(=O)c2c(O)c3c(O)cc(=O)c4c3c3c(cc(O)c1c23)C(C)(C)C=4O` the Potency was 1.06 µM (active).
For `Cc1ccc(CO)cc1`, the Potency was “inactive”.
For `NC1[C@H]2CN(c3nc4c(cc3F)c(=O)c(C(=O)O)cn4-c3ccc(F)cc3F)C[C@@H]12` (stereo not given in full), the Potency was “inactive”.
With `CCC(C)COC(C)=O` (stereo not given) the Potency was “inactive”.
With `Nc1ccc(N=Nc2ccccc2)c(N)c1` the Potency was “inactive”.
In the case of `CN1C(C(=O)Nc2ccccn2)=C(O)c2sccc2S1(=O)=O`, the Potency is reported as “inactive”.
For `N#CCc1ccc(Cl)cc1Cl`, the Potency was “inactive”.
For `Cc1ccco1`, the Potency was “inactive”.
For `CCCC(=O)C(=O)O`, the Potency was “inactive”.
In the case of `CC(C)(C)C(=O)C(=O)O`, the Potency is reported as “inactive”.
In the case of `O=c1c(O)c(-c2ccc(O)cc2)oc2cc(O)cc(O)c12`, the Potency is reported as “inactive”.
In the case of `CO/N=C(/C(=O)N[C@@H]1C(=O)N2C(C(=O)O)=C(COC(N)=O)CS[C@H]12)c1ccco1`, the Potency is reported as “inactive”.
With `NCCNCCO` the Potency was “inactive”.
In the case of `c1cc(N(CC2CO2)CC2CO2)ccc1Cc1ccc(N(CC2CO2)CC2CO2)cc1` (stereo not given), the Potency is reported as “inactive”.
In the case of `Oc1c(I)cc(I)c2cccnc12`, the Potency is reported as 10.6 µM (active).
For `O[C@@H]1CO[C@H]2[C@@H]1OC[C@@H]2O`, the Potency was “inactive”.
With `C[C@H]1c2cccc(O)c2C(O)=C2C(=O)[C@]3(O)C(O)=C(C(N)=O)C(=O)[C@@H](N(C)C)[C@@H]3[C@@H](O)[C@@H]21` the Potency was “inactive”.
In the case of `C1C[C@@H]2[C@H]3CC[C@H](C3)[C@@H]2C1`, the Potency is reported as “inactive”.
For `Nc1ncnc2c1ncn2[C@H]1CC[C@@H](CO)O1`, the Potency was “inactive”.
For `CCOC(=O)c1ccc(I)cc1`, the Potency was “inactive”.
With `CCOC(=O)C1=C(C)NC(C)=C(C(=O)OC)C1c1cccc(Cl)c1Cl` (stereo not given) the Potency was “inactive”.
For `CCOc1ccc(Cc2nccc3cc(OCC)c(OCC)cc23)cc1OCC`, the Potency was “inactive”.
For `CC(=O)Oc1ccc([N+](=O)[O-])cc1CCl`, the Potency was “inactive”.
In the case of `O=c1[nH]ncc2ccccc12`, the Potency is reported as “inactive”.
For `Oc1cccc(Nc2ccccc2)c1`, the Potency was “inactive”.
With `CC(C)(c1ccccc1)c1ccccc1` the Potency was “inactive”.
For `N#CCCN(CCO)CCO`, the Potency was “inactive”.
With `Cc1ccc(OC(=O)c2ccccc2O)cc1` the Potency was “inactive”.
In the case of `O=C=Nc1cccc(C(F)(F)F)c1`, the Potency is reported as “inactive”.
With `COc1cc(C(=O)NCCCCCC(=O)O)cc(OC)c1OC` the Potency was “inactive”.
For `CC(=O)[C@H]1[C@H](C#N)C[C@H]2[C@@H]3CC=C4C[C@@H](O)CC[C@]4(C)[C@H]3CC[C@@]21C`, the Potency was “inactive”.
For `CC(C)C=O`, the Potency was “inactive”.
For `CN(C)CCC=C1c2ccccc2C=Cc2ccccc21`, the Potency was “inactive”.
For `CC(C)=CCC1C(=O)N(c2ccccc2)N(c2ccccc2)C1=O`, the Potency was 21.1 µM (active).
In the case of `CC(C)(O)c1ccc(CNC(=O)c2cccnc2Oc2ccc3nonc3c2)cc1`, the Potency is reported as “inactive”.
With `CCCC(C(=O)OCCN(CC)CC)(c1ccccc1)c1ccccc1` the Potency was “inactive”.
In the case of `CCCCCCNC(=O)n1cc(F)c(=O)[nH]c1=O`, the Potency is reported as 0.668 µM (active).
With `COc1ccccc1N1CCN(CC(O)COc2cccc3ccccc23)CC1` (stereo not given) the Potency was “inactive”.
